From PubChem BioAssay AID2284370 (EPA ToxCast)
Inconclusive results are not listed. Active and inactive are the calls of the source. How the source made its calls: active means hit-call score of the fitted dose curve at least 0.9, where 1 is the maximum; inconclusive means response in the unintended direction; inactive means score below 0.9.

Target: human Androgen Receptor (AR), AR (gene 367) (UniProt P10275)
Experiment: ATG_hAR_EcoTox2: Attagene TRANS-FACTORIAL EcoTox-2 HepG2 Assay for human Androgen Receptor (AR)
Procedure: ATG_EcoTox2 is a cell-based, multiplexed assay created by modifying the existing Attagene TRANS-FACTORIAL system to include a panel of nuclear receptors from some or all the following species: human (Homo sapiens), african clawed frog (Xenopus laevis), rainbow trout (Oncorhynchus mykiss), japanese medaka (Oryzias latipes), and zebrafish (Danio rerio). The ECOTOX2-FACTORIAL format uses HepG2, a human liver cell line, with measurements taken at 24 hours after chemical dosing in a 24-well plate. ATG_hAR_EcoTox2 is one of 29 assay components calculated in the ATG_EcoTox2 assay. It is designed to make measurements of mRNA induction, a form of inducible reporter, as detected with fluorescence intensity signals by Reverse transcription polymerase chain reaction (RT-PCR) and Capillary electrophoresis technology.The assay endpoint ATG_hAR_EcoTox2 was analyzed in the positive analysis fitting direction relative to DMSO as the negative control and baseline of activity. Using a type of inducible reporter, measures of mRNA for gain-of-signal activity can be used to understand the reporter gene at the transcription factor-level as they relate to the gene AR. Furthermore, this assay endpoint can be referred to as a primary readout, because this assay has produced multiple assay endpoints where this one serves a reporter gene function. To generalize the intended target to other relatable targets, this assay endpoint is annotated to the nuclear receptor intended target family, where the subfamily is steroidal.
Human liver HepG2 cells are transiently transfected with multiple reporter transcription units (MRTUs) in 6-well plates using FuGene 6 reagent (Roche; 3 ml FuGene/1 mg DNA). The MRTU constructs are regulated by a cis-regulating element (promoter). Each RTU expresses a GAL4-UAS that regulates the transcription of a nearby target reporter gene sequence. A major difference between the CIS and TRANS system is that in CIS activities of endogenous TFs are measured, whereas the TRANS assay evaluates changes in activities of exogenous, chimeric NR-Gal4 proteins. […] At the end of 24 hour incubation, total RNA was isolated using TriZol reagent (Invitrogen). The isolated RNA is then reverse-transcribed using oligo(dT) primer and Mo-MLV reverse transcriptase (Invitrogen) with DNAse I (Ambion) treatment for 30 min. The one-tenth of the produced cDNA was amplified by PCR using Taq DNA polymerase (Invitrogen) and two reporter sequence-specific primers. […] The fragments were purified using Qiaquick PCR columns (Qiagen), analyzed on an ABI 3130xL genetic analyzer (Applied Biosystems) with peak positions identified by using a set of X-rhodamine (ROX)-labeled MapMarker1000 molecular weight standards (BioVentures). […]

human Androgen Receptor (AR), AR (gene 367), sequence (P10275 whole entry, looked up): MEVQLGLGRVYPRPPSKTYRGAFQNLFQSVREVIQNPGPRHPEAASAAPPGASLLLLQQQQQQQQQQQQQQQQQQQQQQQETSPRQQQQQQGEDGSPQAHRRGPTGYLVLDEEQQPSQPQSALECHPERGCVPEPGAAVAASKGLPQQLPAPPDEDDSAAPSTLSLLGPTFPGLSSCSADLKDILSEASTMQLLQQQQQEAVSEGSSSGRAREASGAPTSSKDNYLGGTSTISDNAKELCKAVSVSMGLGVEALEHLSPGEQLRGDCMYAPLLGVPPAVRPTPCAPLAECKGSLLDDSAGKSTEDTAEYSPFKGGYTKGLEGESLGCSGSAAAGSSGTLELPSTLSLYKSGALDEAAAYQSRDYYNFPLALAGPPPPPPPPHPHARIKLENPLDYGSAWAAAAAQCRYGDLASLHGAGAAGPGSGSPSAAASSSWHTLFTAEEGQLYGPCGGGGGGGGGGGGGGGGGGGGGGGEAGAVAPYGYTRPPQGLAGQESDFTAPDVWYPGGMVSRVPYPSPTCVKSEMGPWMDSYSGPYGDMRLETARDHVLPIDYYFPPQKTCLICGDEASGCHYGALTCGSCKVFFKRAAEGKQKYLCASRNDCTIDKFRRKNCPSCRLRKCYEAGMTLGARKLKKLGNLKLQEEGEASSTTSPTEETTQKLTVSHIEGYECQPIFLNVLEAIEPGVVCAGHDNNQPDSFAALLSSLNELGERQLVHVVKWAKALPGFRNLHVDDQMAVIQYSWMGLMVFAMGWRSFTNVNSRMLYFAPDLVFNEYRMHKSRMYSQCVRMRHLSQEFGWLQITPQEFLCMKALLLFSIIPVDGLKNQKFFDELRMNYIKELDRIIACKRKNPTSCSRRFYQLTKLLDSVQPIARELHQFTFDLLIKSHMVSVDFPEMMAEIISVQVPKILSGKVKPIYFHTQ

| Compound | outcome |
| --- | --- |
| CC(C)(Oc1ccc(C2CC2(Cl)Cl)cc1)C(=O)O (centres undefined) | inactive |
| Cc1ccc(C)c(OCCCC(C)(C)C(=O)O)c1 | inactive |
| CC(c1cc2ccccc2s1)N(O)C(N)=O (centres undefined) | inactive |
| CC(C)OC(=O)C(C)(C)Oc1ccc(C(=O)c2ccc(Cl)cc2)cc1 | inactive |
